Screening results (PubChem BioAssay)
HCV inh = inhibitors of hepatitis C virus infection. 340,000 tested, 3.4% active. Huh7.5.1 HCVcc-Cre infection, luciferase reporter, 44 h. Potency, µM (titrated, usually from 41.8 µM), for inactives: at the highest dose activity change, negative = inhibition, usual class: inhibitors. AID 651820; further: potency means the concentration at half of the fitted maximal effect
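Luciferase read-out (15 sec integration) after a 15 min room-temperature substrate step quantifies HCVcc-Cre infection. Cells, 1,000 per well, had compound added 4 h post-plating, then virus at ~0.5 moi, and were cultured 44 h.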
FMDV antiviral = blocks foot and mouth disease virus. FMDV antiviral cell-based qHTS. Potency, µM (titrated, usually from 57.9 µM), for inactives: top-dose activity change, negative = inhibition, hits mostly inhibitors. 410,000 tested, 1.2% active. AID 1159524; calls by dose curve; tested in HEK293T cells; further: read-out not given here; potency means the concentration at half of the fitted maximal effect; nearly all actives have a fitted effect of over 45% in size
AmpC no deterg = inhibitors of E. coli AmpC beta-lactamase without detergent. AID 485341. 330,000 tested, 0.52% active. Potency, µM (series often up to 57.1 µM), without a hit: at the highest dose activity change, negative = inhibition, actives largely listed as inhibitors. AmpC nitrocefin hydrolysis, absorbance 480 nm, 0.0001% Triton;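 further: potency means the concentration at half of the fitted maximal effect; plate controls were no compound for no effect and no enzyme for full effect; nearly all actives have a fitted effect of over 20% in size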
Target sequence (P00811 whole entry, looked up): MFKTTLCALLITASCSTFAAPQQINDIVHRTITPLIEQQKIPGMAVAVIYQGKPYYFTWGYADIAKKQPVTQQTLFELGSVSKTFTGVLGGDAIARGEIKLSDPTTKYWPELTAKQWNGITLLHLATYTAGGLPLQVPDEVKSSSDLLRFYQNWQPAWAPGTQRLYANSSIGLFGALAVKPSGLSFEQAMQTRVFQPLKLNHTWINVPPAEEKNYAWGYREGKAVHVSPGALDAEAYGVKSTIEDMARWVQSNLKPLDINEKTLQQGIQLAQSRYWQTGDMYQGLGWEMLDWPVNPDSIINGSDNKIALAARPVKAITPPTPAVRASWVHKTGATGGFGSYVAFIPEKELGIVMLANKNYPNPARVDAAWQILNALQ
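AmpC (5.3 nM in the dispensed reagent) in 20 mM phosphate pH 7.0 with 0.01% (detergent screen) or 0.0001% Triton X-100 was preincubated with compounds for 15 min at room temperature. Nitrocefin was then added from an 800 uM solution, and hydrolysis was followed at 480 nm.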
AmpC detergent = blocks E. coli AmpC beta-lactamase in detergent assay; Potency, µM (titrated, usually from 114 µM), for inactives: at the top dose activity change, negative = inhibition, most hits filed as inhibitors; AmpC hydrolysis of nitrocefin, absorbance 480 nm, 0.01% Triton; 370,000 tested, 0.041% active; P00811;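 further: potency means the concentration at half of the fitted maximal effect; 0% = no-compound wells and -100% = no-enzyme wells; nearly all actives have a fitted effect of over 25% in size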
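20 mM phosphate pH 7.0 + 0.01% (detergent screen) or 0.0001% Triton X-100; 5.3 nM AmpC reagent; cpd preinc 15 min RT; nitrocefin (800 uM stock) to start; A480 q20 s × 4 min; Activity was normalised to no-enzyme and no-compound control wells.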
HCMV antiviral = blocks human cytomegalovirus replication | activity change, negative = inhibition, % at 57.5 µM | 410,000 tested, 4.5% active | HFF cells, HCMV-luciferase reporter, 72 h; hits give low values | AID 1259415; in the data active means activity change below about -60%; inconclusive means no clear call, values can overlap the other calls; inactive means above about -39%
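Luciferase read-out from HCMV-luciferase-infected HFFs (MOI 1 PFU/cell) 72 h post infection at 37C; compounds added after 16 h cell attachment; activity normalized between buffer-only basal and Salinomycin (10uM) inhibitor controls.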
An asterisk follows results filed as active; ? = inconclusive; · = no result given; ! = a repeat was not active; [ ] = dose if it differs, or a comment. Compounds with a hit are over-represented: about 7.3% of the library has one in this group of screens. Unless noted, the call rests on the fitted dose curve; in most records, active means well fitted curve in the direction sought with a large enough effect; inconclusive means small, poorly fitted or top-dose-only effect, or another doubt; inactive means no such curve, though single readings can be large; an effect the other way counts as inactive or inconclusive. Unless noted, on the % scale 0 is the no-effect control and ±100 the full control effect.

SMILES	HCV inh	FMDV antiviral	AmpC no deterg	AmpC detergent	HCMV antiviral
O=C(Nc1nc2c(ccc3ccccc32)s1)c1ccco1	25.1µM*	0.2%	-36.3%	0.6%	83.1
COc1ccc(CN2CCN(C(C)C(=O)NC(C)c3ccc(F)cc3)CC2)cc1F (stereo unspecified)	-28.3%	-13.8%	91.9%	-12.0%	?
Cc1ccc(OCCNCc2ccccc2)c(C)c1	-17.8%	25.4%	7.2%	-2.7%	-7.7
COc1ccc(/C=N/Nc2nc(Nc3ccccc3)nc(N3CCCC3)n2)cc1[N+](=O)[O-]	?	-16.8%	-31.4%	-1.0%	?
O=C(CN1C(=O)COc2ccc(S(=O)(=O)N3CCOCC3)cc21)Nc1ccc(F)c(Cl)c1	·	13.7%	·	-8.6%	4.7
O=c1cnn(Cc2ccc(F)cc2)c2ccccc12	0.9%	3.4%	-0.2%	-3.8%	-16.8
COc1cc(NC(=O)c2cccc(Cl)c2)c(OC)cc1NC(=O)CN1CCCCC1	35.5µM*	-20.3%	130.3%	-1.8%	?
ClCc1cc2ccccc2nc1Cl	?	28.2µM*	-20.6%	-7.4%	66.7
Cc1cccc(C)c1NC(=O)CN1CCC(Cc2ccccc2)CC1	·	-17.8%	·	·	-11.6
Cc1ccccc1CN(C)C(=O)COC(=O)c1ccc2[nH]c(C)c(C)c2c1	?	-16.9%	-6.0%	·	-13.4
COc1ccc(OC)c(CNC(=O)c2ccccc2NC(=O)c2nsc3ccccc23)c1	·	-23.1%	·	23.9%	23.5
Cc1cc(=O)n2c3ccccc3n(CC(O)CN3CCN(Cc4ccccc4)CC3)c2c1C#N (stereo unspecified)	?	-25.6%	70.4%	1.7%	-67.9*
Cc1nn(-c2ccccc2)c(Cl)c1/C=N/Nc1ccc(Cl)c(C(=O)O)c1	8.4%	10µM*	-19.2%	?	138.5
CCCCn1c(=N)n(CC(O)COc2ccc(C)cc2)c2ccccc21 (stereo unspecified)	11.2µM*	?	-4.5%	?	-33.8
COc1cc(CNC(=O)CCCC/C=C/C(C)C)ccc1O	0.9%	44.7µM*!	-8.9%	-16.9%	-8.1
COc1ccc(NC(=O)c2ccc3nc(C)c(N(C)C(=O)CCc4ccccc4)n3c2)cc1OC	·	-16.5%	·	·	26.5
O=C1c2cc([N+](=O)[O-])cc3cc([N+](=O)[O-])cc(c23)C(=O)N1c1ccccn1	?	12.6µM*	-22.8%	-1.0%	-14.1
COc1ccc(OC)c(NC(=O)C(C)n2c(=O)cc(C)c3c(C)nn(-c4ccccc4)c32)c1 (stereo unspecified)	·	-12.5%	·	22.4%	1.1
COc1cc(/C=N/n2c(-c3ccccc3)n[nH]c2=S)cc(OC)c1OC	5.8%	-28.6%	-47.7%	-5.3%	28.4
CN1C(=O)c2ccccc2Sc2ccc(NC(=O)NCc3cccc(Cl)c3)cc21	·	?	·	25.5%	-32.5
CCc1noc(C)c1C(=O)NNC(=O)COc1ccc(C)c(C)c1	-6.8%	-11.8%	-12.4%	-4.2%	-3.5
COc1ccc(S(=O)(=O)Nc2ccc3c(c2)N(C(C)=O)CCC3)cc1F	·	10µM*	·	-2.2%	-11.1
C(=NN=C(NN=Cc1cccs1)NN=Cc1cccs1)c1cccs1	10µM*	-6.7%	·	·	-2.3
CCOC(=O)c1ccc2[nH]c3c(c2c1)CCCC3O (stereo unspecified)	10µM*	41.1%	-41.4%	0.2%	-6.2
O=C1CC2(CCN(C(=O)c3c(F)cccc3F)CC2)Oc2ccccc21	6.5%	?	14.8%	-4.0%	-1.6
SMILES	HCV inh	FMDV antiviral	AmpC no deterg	AmpC detergent	HCMV antiviral
CCC(=O)Nc1cccc(-c2ccc(N3CCC(C)CC3)nn2)c1	-5.1%	-73.9%	-16.3%	-10.4%	-67.0*
O=C(O)c1cccc(N2C(=O)c3cc([N+](=O)[O-])cc4cc([N+](=O)[O-])cc(c34)C2=O)c1	?	35.5µM*	-32.4%	-17.5%	-17.9
CN(c1ccccc1)S(=O)(=O)c1cccc(C(=O)Nc2cccc(C(=O)NC3CC3)c2)c1	?	?	-29.5%	0.0%	-19.2
CNC(=S)NNC(=O)COc1ccccc1C	-3.2%	·	-13.3%	?	?
Cc1cc(C)n(-c2nc(NCCCN(C)C)c3c4c(sc3n2)COC(C)(C)C4)n1	-2.0%	0.5%	81.7%	1.8%	-20.6
CCc1ccc(NC(=O)C(C)OC(=O)Cc2cc(OC)c(OC)c(OC)c2)cc1 (stereo unspecified)	?	?	109.4%	·	25.1
CON(Cc1ccccc1)S(=O)(=O)c1ccccc1Br	·	·	·	·	32.3
Cc1ccc(Cl)cc1NC(=O)c1cnn2c1NC(c1ccco1)CC2C(F)(F)F (stereo unspecified)	25.1µM*	?	-11.7%	-13.0%	?
CC1CCc2nn(CC(=O)NCCN3CCCCC3C)cc2C1 (stereo unspecified)	-6.5%	-18.7%	28.2µM*	-4.5%	-2.8
Cc1ccc2c(c1)nnn2C1CCN(S(=O)(=O)c2ccc3ccccc3c2)CC1	?	?	-12.8%	2.4%	-64.4*
COc1ccc(NC(=O)COC(=O)c2ccc(S(=O)(=O)N(C)c3ccccc3OC)cc2)cc1OC	7.1%	3.0%	31.4%	-4.3%	1.4
CC(C)C[C@@H](C(=O)NC1CCN(Cc2ccccc2)CC1)N1C(=O)N2CCc3c([nH]c4ccccc34)[C@@]2(C)C1=O	?	?	158.3%	1.4%	6.8
CCOc1cc(C(=S)N2CCOCC2)ccc1OC(=O)c1cccc(C)c1	11.2µM*	?	52.4%	?	57.8
COc1cccc(/C=C2\SC(=S)N(CCC(=O)NNC(=O)c3ccccc3OC)C2=O)c1	?	2.2%	-35.2%	-13.1%	-0.2
O=C(NCCc1c[nH]c2ccccc12)C(=O)NCC1OCCCN1S(=O)(=O)c1ccc(F)cc1 (stereo unspecified)	?	?	?	-2.8%	?
O=C(CCS(=O)(=O)c1cc2c(cc1Cl)NC(=O)CO2)NCc1ccccc1	17.2%	7.7%	-26.6%	-12.1%	-20.2
O=C(NCC1Cc2cccc(-c3ncccn3)c2O1)C1CCCO1 (stereo unspecified)	·	-2.1%	·	·	·
Cc1cc(C)n(-c2nc(NCCCN(C)C)c3c4c(sc3n2)CCCC4)n1	?	19.0%	28.1%	-1.0%	-97.9*
CN(c1cccc(NC(=O)c2ccc(Cl)c(S(=O)(=O)Nc3ccccc3)c2)c1)S(C)(=O)=O	10µM*	19.0%	-11.7%	?	2.3
CCCN1C(C(=O)c2ccccc2)=C(OC(=O)c2ccc(F)cc2)c2ccccc2S1(=O)=O	·	-8.4%	·	18.3%	-89.6*
Brc1ccccc1OCCCCn1cnc2ccccc21	10µM*	-25.1%	26.8%	?	-60.2*
CC[N+](CC)(CCCCS(=O)(=O)[O-])CCNP1(=O)C=C(c2ccccc2)OC(c2ccccc2)=C1	6.5%	2.7%	17.7%	9.9%	-70.4*
CC1=CC(C)(C)Nc2ccc(OC(=O)c3ccco3)cc21	?	·	-30.0%	-12.7%	-81.8*
COc1ccccc1N1C(=O)CC1(C#N)c1ccc(OCc2ccccc2)cc1 (stereo unspecified)	-4.2%	-26.1%	-22.9%	-12.9%	57.0
COC(=O)c1c(NC(=O)c2ccc(S(=O)(=O)N3CCC(C)CC3)cc2)sc2c1CCN(C)C2	·	-5.4%	·	1.7%	-14.3
